Source: PubChem BioAssay
An excerpt weighted towards active compounds, which were near 3.8% of everything screened.
Nrf2 block: Nrf2 pathway inhibition; A549 ARE-Fluc reporter, luciferase luminescence, 18-24 h; Potency, µM (titrated, usually from 46 µM), for the others: at the highest dose activity change, negative = inhibition, hits mostly inhibitors; 2.1% of 360,000 active; also: % is scaled to controls: 0 for no effect and ±100 for the full control effect; nearly all actives have a fitted effect of over 60% in size
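Two sequential reads on A549 ARE_Fluc cells exposed to compound for 18-24 h: a CellTiter-Fluor fluorescence read for viability, then a luciferase luminescence read for Nrf2/ARE activity.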
A549 tox-1: counter-screen for Nrf2 inhibitors: cytotoxicity in A549 cells. Potency, µM (highest dose often 46 µM), for inactives: at the highest dose activity change, negative = cytotoxicity, hits mostly inhibitors. A549 ARE-Fluc cells, CellTiter-Fluor viability, 18-24 h. AID 504648. 0.16% of 390,000 active; also: % is scaled to controls: 0 for no effect and ±100 for the full control effect
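A549 ARE-Fluc cells in 5% FBS OPTI-MEM, 5000 cells/well, rested 2 h then exposed to compounds in concentration-response for 18-24 h at 37 °C. Viability by CellTiter-Fluor fluorescence (Ex 405/Em 525) after 30 min; luciferase luminescence (BugLite, 15 min, RT) read afterwards.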
Nrf2 activator: activators of Nrf2 (ARE) signaling. 0.31% of 410,000 active. Potency, µM (top dose mostly 46.1 µM), inactives show top-dose activation, actives largely listed as activators. AREc32 ARE-luciferase reporter (MCF7-derived line), luminescence, 24 h; also: % of control where 0% means no effect; nearly all actives have a fitted effect of over 65% in size
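For detection, Steady-Glo was added and plates sat 30 min at RT; before that, AREc32_Fluc cells grown overnight in OPTI-MEM/5% FBS had been treated with 23 nL compound for 24 hr at 37 deg C.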
mIDH1 inhibitor: blocks human mutant IDH1 R132H enzyme. O75874. IDH1-R132H enzyme, NADPH consumption, diaphorase/resazurin fluorescence. Potency, µM (titrated, usually from 76.6 µM), for the others: top-dose activity change, negative = inhibition, actives largely listed as inhibitors. 0.093% of 390,000 active; also: % is scaled to controls: 0 for no effect and ±100 for the full control effect; nearly all actives have a fitted effect of over 65% in size
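IDH1-R132H (0.5 ug/mL dispensed) in pH 7.5 Tris buffer was preincubated 30 min with compound, then given a substrate mix of 0.016 mM NADPH and 2 mM alpha-KG for 80 min at room temperature; remaining NADPH was read by diaphorase/resazurin fluorescence.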
ELG1 repair inh: ELG1-dependent DNA repair inhibition. HEK293T ELG1-luciferase reporter, luminescence, 16 h; DNA damage induced by 5-fluorouridine. Potency, µM (titrated, usually from 46.1 µM), without a hit: top-dose activity change, negative = inhibition, actives largely listed as inhibitors. 2.3% of 330,000 active. AID 504467; also: % is scaled to controls: 0 for no effect and ±100 for the full control effect; nearly all actives have a fitted effect of over 55% in size
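Quantitative HTS, concentration-response format. 2,000 cells/well co-treated with 5-fluorouridine and compound, 16 hr in 5% CO2 at 37 °C; ONE-Glo luminescence read after 30 min.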
FLuc counter 3: blocks purified firefly luciferase in Nrf2 counterscreen; shares compounds with Nrf2 block; purified firefly luciferase, luminescence inhibition; Potency, µM (doses to about 57.5 µM), for the others: top-dose activity change, negative = inhibition, actives largely listed as inhibitors; 4% of 1,400 active; AID 720522; also: % is scaled to controls: 0 for no effect and ±100 for the full control effect; nearly all actives have a fitted effect of over 65% in size
Target sequence (P08659 whole entry, looked up): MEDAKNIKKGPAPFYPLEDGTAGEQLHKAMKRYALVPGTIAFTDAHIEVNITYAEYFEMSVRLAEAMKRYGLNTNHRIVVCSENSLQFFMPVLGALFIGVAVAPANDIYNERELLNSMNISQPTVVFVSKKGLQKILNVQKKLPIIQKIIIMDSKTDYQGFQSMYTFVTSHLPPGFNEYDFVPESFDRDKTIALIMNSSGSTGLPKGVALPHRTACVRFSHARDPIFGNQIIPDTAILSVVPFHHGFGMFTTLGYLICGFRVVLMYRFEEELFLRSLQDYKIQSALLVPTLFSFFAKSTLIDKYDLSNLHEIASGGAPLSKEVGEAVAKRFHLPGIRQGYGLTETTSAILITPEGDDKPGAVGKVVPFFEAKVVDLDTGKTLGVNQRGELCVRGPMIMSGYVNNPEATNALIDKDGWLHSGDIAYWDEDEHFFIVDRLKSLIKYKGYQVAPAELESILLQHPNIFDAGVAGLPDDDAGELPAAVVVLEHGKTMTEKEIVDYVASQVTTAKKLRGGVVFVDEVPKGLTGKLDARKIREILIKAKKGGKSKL
A549 tox-2: toxic to A549 ARE-Fluc cells in Nrf2 counterscreen | shares compounds with Nrf2 block | A549 ARE-Fluc cells, cytotoxicity counterscreen | Potency, µM (top dose mostly 46.1 µM), inactives show top-dose activity change, negative = cytotoxicity, actives largely listed as inhibitors | 2% of 1,400 active;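 also: cells exposed to compounds for 18 to 24 hours; % is scaled to controls: 0 for no effect and ±100 for the full control effect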
Nrf2 ARE inh: reduces Nrf2 ARE reporter signal in A549 cells | shares compounds with Nrf2 block | 74% of 1,400 active | A549 ARE-firefly luciferase reporter, luminescence | Potency, µM (highest dose often 46.1 µM), inactives show at the highest dose activity change, negative = inhibition, usual class: inhibitors | AID 720524; also: % is scaled to controls: 0 for no effect and ±100 for the full control effect; nearly all actives have a fitted effect of over 65% in size
Starred values were filed as active, the others as inactive; [ ] = remark or other dose. Calls follow the shape of the dose curve; as a rule, active = well fitted curve in the direction sought with a large enough effect; inconclusive = small, poorly fitted or top-dose-only effect, or another doubt; inactive = no such curve, though single readings can be large; an effect the other way counts as inactive or inconclusive. Potency is read from the fitted curve at half-maximal effect.

O=C(OCc1ccccc1)N1CCC2CC1c1cc(/C=C/CCCSc3ncccn3)ccc12 (stereo not drawn) was read as Nrf2 activator 1% and mIDH1 inhibitor -13%.
For Cc1cc(C)n(-c2ccc(C(=O)N3CCN(S(=O)(=O)c4ccc(Br)cc4Cl)CC3)cc2)n1 the results were Nrf2 activator 3% and mIDH1 inhibitor 4%.
Screening COc1cccc(Nc2nc(-c3sc(NC(=O)CC(C)C)nc3C)cs2)c1 returned Nrf2 block 10%, A549 tox-1 -1%, Nrf2 activator 4%, mIDH1 inhibitor 14% and ELG1 repair inh inconclusive.
For CC(=O)OCC(=O)C1(O)CCC2C3CCC4=CC(=O)CCC4(C)C3C(O)CC21C (stereo not drawn) the results were Nrf2 block 0.15µM*, A549 tox-1 -1%, Nrf2 activator 0%, mIDH1 inhibitor -2%, FLuc counter 3 3%, A549 tox-2 -7% and Nrf2 ARE inh 0.18µM*.
For C[C@]12CCC(=O)C=C1CC[C@@H]1[C@@H]2[C@@H](O)C[C@@]2(C)[C@H]1CC[C@]2(O)C(=O)CO the results were Nrf2 block 0.029µM*, A549 tox-1 1%, Nrf2 activator 1%, mIDH1 inhibitor 12%, ELG1 repair inh inconclusive, FLuc counter 3 3%, A549 tox-2 inconclusive and Nrf2 ARE inh 0.29µM*.
Oc1c(C(Nc2nccs2)c2ccc(C(F)(F)F)cc2)ccc2cccnc12 (stereo not drawn) was read as Nrf2 block 4.6µM*, A549 tox-1 -10%, Nrf2 activator 0%, mIDH1 inhibitor 6%, ELG1 repair inh 2.6µM*, FLuc counter 3 -11%, A549 tox-2 -23% and Nrf2 ARE inh 5.8µM*.
Screening Cc1ccc(-n2c(-c3ccccc3)c[n+]3c2CCC3)cc1 returned Nrf2 block 5.8µM*, A549 tox-1 inconclusive, Nrf2 activator 0%, mIDH1 inhibitor -9%, ELG1 repair inh 1.6µM*, FLuc counter 3 0%, A549 tox-2 -6% and Nrf2 ARE inh 6.5µM*.
For Cn1nnnc1Sc1ncnc2scc(-c3cccc([N+](=O)[O-])c3)c12 the results were Nrf2 block -27% and A549 tox-1 6%.
Cc1c(N)cc[n+](CC(=O)c2ccccc2)c1C was read as Nrf2 block 4.1µM*, A549 tox-1 -17%, Nrf2 activator -1%, mIDH1 inhibitor 7%, ELG1 repair inh 14%, FLuc counter 3 0%, A549 tox-2 -9% and Nrf2 ARE inh 15µM*.
Screening Cc1noc(C)c1S(=O)(=O)N1CCC(C(=O)N2CCC(C)CC2)CC1 returned Nrf2 block 18%, A549 tox-1 3%, Nrf2 activator -1%, mIDH1 inhibitor 9% and ELG1 repair inh -1%.
CC(C)(C)c1nc(N2CCN(C(=O)c3ccco3)CC2)c2nnn(Cc3ccccc3)c2n1 was read as Nrf2 block 8.2µM*, A549 tox-1 inconclusive, Nrf2 activator 0%, mIDH1 inhibitor -2%, ELG1 repair inh inconclusive, FLuc counter 3 1%, A549 tox-2 inconclusive and Nrf2 ARE inh 1.3µM*.
For CC1CCC(C(C)C)C(OC(=O)Cn2c(-c3ccc(F)cc3)[n+](C)c3ccccc32)C1 (stereo not drawn) the results were Nrf2 block 8.2µM*, A549 tox-1 inconclusive, Nrf2 activator 1%, mIDH1 inhibitor 0%, ELG1 repair inh 16µM*, FLuc counter 3 -2%, A549 tox-2 inconclusive and Nrf2 ARE inh 9.2µM*.
`COc1ccc2nc(-c3cccc(F)c3)sc2c1` gave Nrf2 block inconclusive and A549 tox-1 9%.
Screening COc1cc(CC(=O)OCC(=O)N2CCCCC2)cc(OC)c1OC returned Nrf2 block -19%, A549 tox-1 0%, Nrf2 activator -2%, mIDH1 inhibitor 1% and ELG1 repair inh 13%.
CCC(=O)Nc1ccc(-c2csc(NNC(C)=O)n2)cc1 was read as Nrf2 block -1%, A549 tox-1 inconclusive, Nrf2 activator 2%, mIDH1 inhibitor 12% and ELG1 repair inh 0%.
For COc1ccc(OC)c(NC(=O)CSc2ncnc3c2cnn3-c2ccccc2Cl)c1 the results were Nrf2 block 4.6µM*, A549 tox-1 inconclusive, Nrf2 activator 3%, mIDH1 inhibitor -5%, ELG1 repair inh 9.2µM*, FLuc counter 3 0% and A549 tox-2 -15%.
COc1ccc2c(c1)/C(=C\c1cccc(/C=C3/C(=O)Nc4ccc(OC)cc43)n1)C(=O)N2 was read as Nrf2 block 8.2µM*, A549 tox-1 -29%, Nrf2 activator 7%, mIDH1 inhibitor 1%, FLuc counter 3 inconclusive, A549 tox-2 -16% and Nrf2 ARE inh inconclusive.
Cc1ccc(-n2c(-c3ccc(Cl)cc3)c[n+]3c2CCC3)cc1 was read as Nrf2 block 3.7µM*, A549 tox-1 -15%, Nrf2 activator 0%, mIDH1 inhibitor 1%, ELG1 repair inh 2.9µM*, FLuc counter 3 3%, A549 tox-2 -2% and Nrf2 ARE inh -36%.
CCCC(=O)Nc1cc(-c2nc3cccnc3s2)ccc1C was read as Nrf2 block 106%, A549 tox-1 -1%, Nrf2 activator 5% and mIDH1 inhibitor -7%.
For COCCNC(=O)C1(C)CCN(C(=O)c2oc3ccccc3c2C)C1 (stereo not drawn) the results were Nrf2 activator 0%.
For Clc1ccc(-c2noc3ncnc(NCCc4ccccc4)c23)cc1 the results were Nrf2 block -1%, A549 tox-1 -2%, Nrf2 activator 0% and mIDH1 inhibitor 6%.
`COc1ccc(O)c(-c2nc3ccccc3c(=O)n2Cc2ccccc2)c1` gave Nrf2 block 15% and A549 tox-1 -8%.
For CCc1cc2c(Sc3nc4ccccc4s3)ncnc2s1 the results were Nrf2 block inconclusive, A549 tox-1 1%, Nrf2 activator inconclusive, mIDH1 inhibitor 5% and ELG1 repair inh -13%.
